GDH-TPI counter – GDH-TPI coupling enzyme inhibitors, primary screen, artefact control for M. tuberculosis FBA inhibitor project, biochemical, absorbance, full deck; GDH-TPI coupled enzyme counterscreen, NADH absorbance; inhibition, % at 4.8 µM; 360,000 compounds, 1.2% hits; in the data active = inhibition above about 30%
Mtb FBA inh – Mtb FBA enzyme inhibitors, primary screen, biochemical, fluorescence, strain H37Rv. 360,000 compounds, 2.3% hits. Fructose-bisphosphate aldolase (Mycobacterium tuberculosis (strain ATCC 25618 / H37Rv)), …. purified M. tuberculosis FBA, fluorescence read-out. inhibition, % at 1 µM. AID 588726, 2011; in the data active = inhibition above about 27%
Mtb UGM inh – M. tuberculosis UGM enzyme inhibitors, primary screen, biochemical, fluorescence polarization, single point; AID 504406, 2011; UDP-galactopyranose mutase (Mycobacterium tuberculosis (strain ATCC 25618 / H37Rv)), …; inhibition, % at 10 µM; 320,000 compounds, 0.06% hits; purified UGM, fluorescence polarization probe displacement; in the data active = inhibition above about 10%, passing the limit was not always enough
Mtb bLac sens – beta-lactam sensitization of Mtb H37Rv, H37Rv; AID 434955, 2010; 330,000 compounds, 0.27% hits; M. tuberculosis H37Rv growth with meropenem, percent inhibition; inhibition, % at 25 µM;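 also: growth measured after seven days incubation then overnight dye step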
Rv3671c inh – Rv3671c serine protease inhibitors, primary screen, biochemical, fluorescence polarization, M. tuberculosis H37Rv. P9WHR9. inhibition, % at 5.96 µM. 320,000 compounds, 0.048% hits. AID 2606, 2010; in the data active = inhibition above about 38%;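 also: extracellular domain of Rv3671c used as enzyme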
Target sequence (P9WHR9 whole entry, looked up, the tested form may be a part): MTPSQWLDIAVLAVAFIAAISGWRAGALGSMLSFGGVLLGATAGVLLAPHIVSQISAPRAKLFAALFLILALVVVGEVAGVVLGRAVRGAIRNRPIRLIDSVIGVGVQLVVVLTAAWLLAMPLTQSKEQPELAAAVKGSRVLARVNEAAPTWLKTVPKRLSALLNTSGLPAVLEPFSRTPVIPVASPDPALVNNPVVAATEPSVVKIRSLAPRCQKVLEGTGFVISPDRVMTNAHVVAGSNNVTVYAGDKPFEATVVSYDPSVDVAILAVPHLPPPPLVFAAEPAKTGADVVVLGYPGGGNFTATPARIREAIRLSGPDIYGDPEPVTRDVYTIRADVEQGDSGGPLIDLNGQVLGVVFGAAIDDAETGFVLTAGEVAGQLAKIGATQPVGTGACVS
RecA splice inh – Mtb RecA intein splicing inhibitors, primary screen, biochemical, fluorescence, HTS; 290,000 compounds, 0.75% hits; cell-free RecA intein splicing; AID 2221, 2009; inhibition, % (no concentration beside the values); in the data active = inhibition above about 30%
GFP chromo cs – counter-screen: blocks GFP chromophore formation, dose response, counter-screen, biochemical, fluorescence, homogeneous | cell-free GFP chromophore formation | EC50, µM | 2,100 compounds, 83% hits | shares compounds with RecA splice inh
Of the large screens only hits and unclear results are named; the others gave an inactive call (follow-up assays come after a bar, where shown). An excerpt weighted towards active compounds, which were near 4% of everything screened. Unless noted, no rule for the calls is given here.

Cc1cn([C@H]2C[C@H](O)[C@@H](CCC(=O)NC(c3ccccc3)c3ccccc3)O2)c(=O)[nH]c1=O	none (no result: Mtb UGM inh, Mtb bLac sens, Rv3671c inh, RecA splice inh)
CCCC(=O)OCCNc1cc(Sc2nc3ccccc3[nH]2)c2nonc2c1[N+](=O)[O-]	RecA splice inh 95.6 | GFP chromo cs 0.96
CCOC(=O)CNC(=O)CCc1nnc2ccc(N3CCC(C)CC3)nn12	none
CCC(=O)OCCNc1cc(Sc2nccn2C)c2nonc2c1[N+](=O)[O-]	RecA splice inh 87.2 | GFP chromo cs 4.79
COc1nc(N/N=C/c2ccc(-c3ccccc3[N+](=O)[O-])o2)nc(N2CCOCC2)n1	RecA splice inh 61 | GFP chromo cs 35
COc1cc(/C=C/C(=O)OCC(=O)Nc2ccccc2Sc2ccc(Cl)cc2)ccc1O	RecA splice inh 35.5 | GFP chromo cs inactive
CCN(CC)C(=O)c1ccc2c(c1)C1C(Cl)C(Sc3ccccc3[N+](=O)[O-])CC1C(C(=O)O)N2 (stereo unspecified)	RecA splice inh 36 | GFP chromo cs 23
OC(CCCC(O)c1ccccc1)c1ccccc1 (stereo unspecified)	none (no result: Mtb UGM inh, Mtb bLac sens, Rv3671c inh, RecA splice inh)
Cc1[nH]nc2c1C1(CCN(Cc3ccccc3)CC1)C(C#N)=C(N)O2	RecA splice inh 85 | GFP chromo cs 14
O=C(NC1CCCCC1)C(c1cccnc1)N(C(=O)CCl)c1cccc(Cl)c1 (stereo unspecified)	RecA splice inh 79 | GFP chromo cs 5.9
Cc1cccc(CS(=O)(=O)c2nnc([C@H](Cc3ccccc3)NC(=O)OC(C)(C)C)o2)c1	RecA splice inh 36.4 | GFP chromo cs 10.9
O=C(Nc1ccccc1[N+](=O)[O-])C1COc2ccccc2O1 (stereo unspecified)	none
O=C(O)c1ccc2c3c(ncnc13)-c1ccccc1C2=O	RecA splice inh 43.6 (no result: GDH-TPI counter, Mtb FBA inh) | GFP chromo cs 4.36
Cc1noc(/C=C/N(C)C)c1S(=O)(=O)N1CCCC(C(=O)Nc2ccc3c(c2)OCO3)C1 (stereo unspecified)	none (no result: RecA splice inh)
COc1ccc(NC(=O)CN(c2c(C)cccc2C)S(C)(=O)=O)cc1	none
COc1cc(/C=C(\C#N)c2nc3ccccc3o2)ccc1O	RecA splice inh 34 | GFP chromo cs 17
O=C1C=C(N2CCOCC2)c2ccccc2C1=O	RecA splice inh 97 | GFP chromo cs 0.56
CCCCCCCCCCOC(=O)Cn1c(COc2ccc(OC)cc2)[n+](C)c2ccccc21	RecA splice inh 42 | GFP chromo cs 11
Cc1ccc(NC(=O)CCc2nc3sc4c(c3c(=O)[nH]2)CCCC4)c(Br)c1	none
N#Cc1nc(-c2ccc(OCc3ccccc3)cc2)oc1NCCCn1ccnc1	none
CC1(Cc2cccc(C(F)(F)F)c2)C(=O)Nc2ccc(-c3ccc(F)c(Cl)c3)cc21 (stereo unspecified)	none (no result: Mtb UGM inh, Mtb bLac sens, Rv3671c inh, RecA splice inh)
Cc1cccc(N2CCN(C(=O)C3COc4ccccc4O3)CC2)c1C (stereo unspecified)	none
COc1ccc(/C=C/C(=O)OCC(=O)NC(C)CCc2ccccc2)cc1 (stereo unspecified)	none (no result: RecA splice inh)
Cc1cc(=O)oc2cc(Nc3ccccc3)ccc12	none (no result: Mtb UGM inh)
COc1cc(NC2CCCCC2O)c2nc(-c3ccc(Cl)cc3)ccc2c1 (stereo unspecified)	RecA splice inh 51.2 | GFP chromo cs 0.179
CC(=O)Nc1ccc(C(=O)N2CCCC(c3cc(C(=O)NCc4ccc(F)cc4)no3)C2)cc1 (stereo unspecified)	none (no result: Mtb UGM inh, Mtb bLac sens, Rv3671c inh, RecA splice inh)
COCCN(C(=O)COC(=O)c1ccc(Cl)nc1)c1c(N)n(Cc2ccccc2)c(=O)[nH]c1=O	none
COc1ccc(Nc2nc(OC)nc(OC)n2)cc1	none
Cn1cc(/C=C(\NC(=O)c2ccccc2)C(=O)N2CCOCC2)c2ccccc21	none
COc1ccc(C(=O)n2nnc3ccccc32)cc1Br	RecA splice inh 35 | GFP chromo cs inactive
Cc1cc(C)c(-c2c(N)cc(Br)cc2Br)c(N)c1	none (no result: Mtb UGM inh, Mtb bLac sens, Rv3671c inh, RecA splice inh)
COc1ccc(CNC(=O)CC[C@H]2O[C@@H](n3cc(C)c(=O)[nH]c3=O)C[C@@H]2O)cc1	none (no result: GDH-TPI counter, Mtb UGM inh, Mtb bLac sens, Rv3671c inh, RecA splice inh)
Nc1nc(Nc2ccccc2)sc1C(=O)c1ccccc1	none
O=C(CN1CCN(S(=O)(=O)c2ccc(Cl)cc2)CC1)Nc1ccc2c(c1)OCO2	RecA splice inh 47.3 | GFP chromo cs inactive

Screening results from PubChem BioAssay.
